Experimental findings from PubChem BioAssay AID2781 (National Center for Advancing Translational Sciences (NCATS), 2010) are described below.

The target of this experiment is Menin (Homo sapiens) (UniProt O00255). Put plainly: Confirmation of Inhibitors Targeting the Menin-MLL Interaction in MLL Related Leukemias: NMR spectroscopy to verify direct binding of compounds to menin. The following applies: purified menin, NMR STD binding, 100 uM. The text has this: qHTS Assay for Inhibitors Targeting the Menin-MLL Interaction in MLL Related Leukemias NIH Chemical Genomics Center [NCGC] NIH Molecular Libraries Probe Centers Network [MLPCN] MLPCN Grant: MH084875-01A1 Assay Submitter (PI): Jolanta Grembecka, Tomasz Cierpicki, University of Virginia Translocations of the MLL (Mixed Lineage Leukemia) gene are frequently found in human leukemias affecting both children and adults. Fusion of MLL to one of more than 60 genes results in generation of oncogenic proteins upregulating Hox genes, which are vital to blood cell development. Patients harboring fusion of the MLL gene suffer from aggressive leukemias and respond poorly to available therapies. All of the oncogenic fusion proteins have a preserved N-terminal fragment of MLL that has been identified to interact with menin. It has been recently discovered that association with menin is critical to the leukemogenic activity of the MLL fusion oncoproteins. Selective targeting of the menin-MLL interaction could provide an attractive therapeutic approach to develop novel drugs for MLL-related leukemias. Small molecules blocking the menin-MLL interaction should reverse the oncogenic potential of MLL fusion proteins. We have developed and optimized a fluorescence polarization-based assay for the identification of Menin-MLL inhibitors. The assay was run employing two different MLL-derived peptides. […]

The structures appear in SMILES notation. Active and inactive are the calls of the source.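 How the source made its calls: active means compound whose NMR saturation transfer difference test with menin is positive, showing direct binding to the protein; inactive means the rest.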

Sequence of Menin (Homo sapiens) (O00255 whole entry, looked up, the tested form may be a part): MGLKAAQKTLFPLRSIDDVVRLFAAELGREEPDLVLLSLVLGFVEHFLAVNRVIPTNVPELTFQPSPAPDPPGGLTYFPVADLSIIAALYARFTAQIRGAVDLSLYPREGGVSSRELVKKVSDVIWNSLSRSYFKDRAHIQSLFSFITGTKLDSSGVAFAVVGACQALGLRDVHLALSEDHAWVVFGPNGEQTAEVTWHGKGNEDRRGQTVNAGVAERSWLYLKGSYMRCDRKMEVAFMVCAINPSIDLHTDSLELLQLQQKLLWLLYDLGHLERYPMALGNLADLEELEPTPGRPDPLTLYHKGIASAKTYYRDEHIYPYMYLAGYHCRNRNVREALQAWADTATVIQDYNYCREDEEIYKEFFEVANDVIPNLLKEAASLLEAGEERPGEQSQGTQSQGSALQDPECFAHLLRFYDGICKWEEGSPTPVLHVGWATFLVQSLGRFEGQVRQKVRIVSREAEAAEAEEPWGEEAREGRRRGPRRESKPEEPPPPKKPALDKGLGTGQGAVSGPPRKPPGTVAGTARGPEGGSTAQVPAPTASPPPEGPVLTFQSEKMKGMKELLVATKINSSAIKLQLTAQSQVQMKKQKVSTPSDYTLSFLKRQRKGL

In the case of `c1cc2cc(c1)C[n+]1ccc(c3ccccc31)NCc1ccc(cc1)CNc1cc[n+](c3ccccc13)C2`, the outcome is “inactive; negative”.
The entry for `CCCCn1c(=O)c(C(=O)Nc2ccsc2C(=O)OC)c(O)c2ccccc21` is “inactive; negative”.
